Data from PubChem BioAssay AID1159580 (chemical genetic matrix, 2015).
Out of some 5,500 compounds screened, about 2,000 (36%) were called active. About 18% were inconclusive and are not listed. Cut-off read from the data, not from the text of the source: active = normalized growth mostly below about 0.91 (no sharp cut-off); inconclusive = no clear call, values can overlap the other calls; inactive = mostly above about 0.92. This is one part of the list.

Test: chemical genetic growth profiling, strain panel (AID 1159580);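 note: tested at 20 µM; growth read once vehicle control cultures reached saturation at 30 °C; 1 = growth at the plate median or of vehicle wells; lower values mean less growth of the strain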
Conditions: S. cerevisiae deletion strains, growth OD

Measured: normalized growth

NC(=NCCC[C@H](N)C(=O)O)NO
inactive: locus YAL013W, strain DEP1, active compounds read low 1.03 | locus YAL040C, strain CLN3, active compounds read low 1 | locus YCL061C, strain MRC1 (second series), active compounds read low 1.01 | locus YDR363W, strain ESC2, active compounds read low 1.02 | locus YER002W, strain NOP16, active compounds read low 1.01 | locus YGR078C, strain PAC10, active compounds read low 1.02 | locus YNL128W, strain TEP1, active compounds read low 1 | locus YNL175C, strain NOP13, active compounds read low 1 | locus YNL197C, strain WHI3, active compounds read low 1.01 | locus YNL224C, strain SQS1, active compounds read low 0.992 | locus YOR083W, strain WHI5 (second series), active compounds read low 1.01 | locus YPL241C, strain CIN2, active compounds read low 1.01

CC(C)[C@H](N)C(=O)OCCOCn1cnc2c(=O)[nH]c(N)nc21
inactive: locus YAL021C, strain ccr4, active compounds read low 1.06 | locus YAL026C, strain drs2, active compounds read low 1.02 | locus YAL030W, strain snc1, active compounds read low 1.03 | locus YBL061C, strain skt5, active compounds read low 1.02 | locus YBR009C, strain hhf1, active compounds read low 0.961 | locus YBR023C, strain chs3, active compounds read low 1.02 | locus YBR171W, strain sec66, active compounds read low 1.01 | locus YBR231C, strain swc5, active compounds read low 0.934 | locus YBR279W, strain paf1, active compounds read low 1.02 | locus YCL011C, strain gbp2, active compounds read low 1.01 | locus YCL016C, strain dcc1, active compounds read low 1.05 | locus YCL069W, strain vba3, active compounds read low 1 | locus YCR088W, strain abp1, active compounds read low 1.02 | locus YDL005C, strain med2, active compounds read low 1.02 | locus YDL040C, strain nat1, active compounds read low 0.998 | locus YDR001C, strain nth1, active compounds read low 1.01 | locus YDR069C, strain doa4, active compounds read low 1 | locus YDR137W, strain rgp1, active compounds read low 1.08 | locus YDR159W, strain sac3, active compounds read low 0.94 | locus YDR195W, strain ref2 0.973 | locus YDR297W, strain sur2, active compounds read low 1 | locus YDR334W, strain swr1, active compounds read low 1.01 | locus YDR335W, strain msn5, active compounds read low 1.01 | locus YDR392W, strain spt3, active compounds read low 1.03 | locus YEL003W, strain gim4, active compounds read low 0.996 | locus YEL037C, strain rad23, active compounds read low 1.01 | locus YEL061C, strain CIN8 (second series), active compounds read low 1 | locus YER015W, strain faa2, active compounds read low 1.01 | locus YER016W, strain bim1, active compounds read low 1.05 | locus YER111C, strain swi4, active compounds read low 1.03 | locus YER155C, strain BEM2 (second series), active compounds read low 1.11 | locus YFR010W, strain ubp6, active compounds read low 0.974 | locus YGL167C, strain pmr1, active compounds read low 1.01 | locus YGL173C, strain kem1, active compounds read low 1.01 | locus YGL227W, strain vid30, active compounds read low 1.01 | locus YGL240W, strain doc1, active compounds read low 0.993 | locus YGL253W, strain hxk2, active compounds read low 0.981 | locus YHR013C, strain ard1, active compounds read low 1.02 | locus YHR027C, strain rpn1, active compounds read low 1.01 | locus YHR030C, strain SLT2, active compounds read low 1.07 | locus YHR079C, strain IRE1, active compounds read low 1.07 | locus YHR142W, strain chs7, active compounds read low 0.988 | locus YJL092W, strain hpr5, active compounds read low 1.01 | locus YJL095W, strain BCK1 (second series), active compounds read low 1.04 | locus YJL095W, strain BCK1, active compounds read low 1.02 | locus YJL115W, strain asf1, active compounds read low 1.01 | locus YJL129C, strain trk1, active compounds read low 0.982 | locus YJL154C, strain vps35, active compounds read low 1.01 | locus YJL164C, strain tpk1, active compounds read low 0.995 | locus YJL166W, strain qcr8, active compounds read low 1.03 | locus YJL187C, strain SWE1, active compounds read low 1 | locus YJR066W, strain TOR1, active compounds read low 0.99 | locus YKL160W, strain elf1, active compounds read low 1.06 | locus YKR026C, strain gcn3, active compounds read low 1.01 | locus YKR091W, strain srl3, active compounds read low 1.01 | locus YLL001W, strain dnm1, active compounds read low 0.96 | locus YLL026W, active compounds read low 1.01 | locus YLL041C, strain sdh2, active compounds read low 1.03 | locus YLR027C, strain aat2, active compounds read low 1.01 | locus YLR113W, strain HOG1, active compounds read low 0.977 | locus YLR221C, strain rsa3, active compounds read low 0.96 | locus YLR258W, strain gsy2, active compounds read low 1.03 | locus YLR262C, strain YPT6 (second series), active compounds read low 1.01 | locus YLR320W, strain mms22, active compounds read low 0.971 | locus YLR342W, strain FKS1, active compounds read low 1.03 | locus YLR357W, strain rsc2, active compounds read low 1.04 | locus YLR370C, strain arc18, active compounds read low 1.03 | locus YLR384C, strain iki3, active compounds read low 1.03 | locus YML120C, strain ndi1, active compounds read low 0.969 | locus YMR058W, strain fet3, active compounds read low 1.04 | locus YMR125W, strain sto1, active compounds read low 1.04 | locus YMR129W, active compounds read low 1.02 | locus YMR205C, strain PFK2, active compounds read low 1.01 | locus YMR231W, strain pep5, active compounds read low 1 | locus YNL071W, strain lat1, active compounds read low 1.02 | locus YNL183C, strain NPR1, active compounds read low 0.946 | locus YNL209W, strain ssb2, active compounds read low 1.02 | locus YNL248C, strain rpa49, active compounds read low 1.04 | locus YNL322C, strain KRE1 (second series), active compounds read low 1.04 | locus YNR049C, strain mso1, active compounds read low 0.998 | locus YOR001W, strain rrp6, active compounds read low 0.943 | locus YOR070C, strain gyp1, active compounds read low 1.03 | locus YOR080W, strain dia2, active compounds read low 1.01 | locus YOR083W, strain WHI5, active compounds read low 0.992 | locus YOR106W, strain vam3, active compounds read low 1.02 | locus YOR231W, strain MKK1, active compounds read low 1.04 | locus YOR265W, strain rbl2, active compounds read low 1.01 | locus YOR270C, strain vph1, active compounds read low 0.864 | locus YOR290C, strain snf2, active compounds read low 1.05 | locus YPL051W, strain arl3, active compounds read low 1.04 | locus YPL078C, strain atp4, active compounds read low 1.04 | locus YPL106C, strain sse1, active compounds read low 1.06 | locus YPL240C, strain hsp82, active compounds read low 1.01 | locus YPL256C, strain CLN2, active compounds read low 1.08
